# Results as given in PubChem BioAssay AID2172 (The Scripps Research Institute Molecular Screening Center, 2009).
# The list shows a part of the results. A number with no mark means an inactive call. How the calls were made is not given here.
# Assay: compounds displacing fluorescent intercalator from DNA, dose response, counter-screen for HCV NS3 helicase inhibitor project, biochemical, fluorescence (AID 2172)
# Settings: fluorescent intercalator displacement from DNA
compound,measurement,value
COc1ccc(N2C(=O)/C(=C/c3ccco3)C(=O)NC2=S)cc1,IC50,28.9 µM
